Compound activity as filed in PubChem BioAssay.
Gli-Sufu antag: Gli-Sufu pathway antagonism; Sufu-KO-LIGHT fibroblasts, Gli luciferase reporter luminescence; actives 0.74% (n = 340,000); inhibition, % at 5 µM;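 active = inhibition above about 55%, limit read from the data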;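 note: 0% = DMSO-treated cells and 100% = wells with medium but no cells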
Shn3 3UTR inh: inhibitors of Schnurri-3 3'UTR reporter in osteoblasts; actives 0.52% (n = 360,000); inhibition, % at 12.5 µM; Clone20 osteoblast Shn3 3'UTR firefly luciferase, 24 h; AID 588674;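 active = mean inhibition of at least 75% with every replicate also reaching 75%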;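 note: 0% = median of neutral control wells and 100% = pilot-screen positive control compound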
LMP1 NFkB inh: inhibitors of Epstein-Barr LMP1-induced NF-kappaB reporter; LMP1-induced NF-kappaB luciferase reporter cells, luminescence; inhibition, % at 12.5 µM; actives 0.69% (n = 350,000); AID 504558; in the data active = inhibition above about 41%;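 note: 0% = neutral control wells and 100% = reference inhibitor control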
TRPM1 prom inh: inhibitors of MITF-driven TRPM1 promoter in melanoma cells; SK-MEL-5 TRPM1 promoter luciferase, 24 h; inhibition, % at 12.5 µM; actives 0.83% (n = 330,000); AID 488899;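 active = mean inhibition across replicates of 60% or more, whatever share of single replicates reaches that level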
Jurkat NFkB inh: inhibitors of the PMA/ionomycin-induced NF-kB reporter in Jurkat cells. PMA/ionomycin-induced NF-kB luciferase reporter, luminescence. inhibition, % at 4 µM. actives 0.53% (n = 330,000). AID 435003; in the data active = inhibition above about 50%
697 NFkB inh: lowers PMA/ionomycin-induced NF-kB signal in 697 B cells; AID 435022; actives 0.33% (n = 330,000); 697 B-cell NF-kB luciferase reporter, 16 h; inhibition, % at 4 µM; in the data active = inhibition above about 35%
Active calls of the source: *; x = no result shown. An excerpt weighted towards active compounds, which were near 2.3% of everything screened.

SMILES | Gli-Sufu antag | Shn3 3UTR inh | LMP1 NFkB inh | TRPM1 prom inh | Jurkat NFkB inh | 697 NFkB inh
CCCc1cc(=O)n2nc(N3CCC(C(=O)Nc4c(F)c(F)c(F)c(F)c4F)CC3)sc2n1 | 7 | 5 | -3 | -4 | 15 | -1
COc1ccc(NC(=O)c2[nH]c(C)c(C(C)=O)c2C)cc1 | x | -107 | -27 | -10 | -53 | -26
N#Cc1ccc(-c2nc3ccc(Cl)cn3c2Cc2ccccc2C(F)(F)F)cc1 | x | 1 | x | x | x | x
Cn1nnnc1Sc1ncnc2scc(-c3cccc(F)c3)c12 | 28 | 68 | 24 | 78* | -13 | -51
COc1ccc(NC(=O)Cn2nnc(C(=O)NCCc3ccccc3)c2N)c(OC)c1 | 44 | -20 | 4 | -7 | -4 | -2
O=C(O)CCCc1ccc2c(c1)CCc1ccccc1-2 | 13 | 15 | 24 | 88* | 26 | 26
O=C(CCCN1C(=O)c2ccccc2C1=O)N1CCOCC1 | 0 | 5 | 0 | -9 | -9 | 4
CCCn1c(C)cc(C(=O)COC(=O)c2ccc[nH]c2=O)c1C | -30 | 0 | 48* | 11 | -19 | -54
COc1ccc(O)c(/C=N/n2c(-c3ccco3)csc2=Nc2cccnc2)c1 | 0 | 6 | 11 | -5 | -7 | -22
CCOC(=O)c1ccccc1NC(=O)CSC(C)C(=O)Nc1cc(C)on1 (configuration not stated) | 1 | -1 | -2 | 3 | 4 | 10
COCCCNC(=O)CN1C(=O)COc2ccc(S(=O)(=O)N3CCOCC3)cc21 | 2 | 0 | 57* | 3 | 19 | -7
Cc1onc(-c2ccccc2)c1C(=O)N/N=C/c1ccc([N+](=O)[O-])s1 | 6 | -1 | 5 | 65* | 14 | 2
Cc1ccccc1C(=O)N1CCN(c2ccc(NC(=O)c3ccc4c(c3)OCCO4)cc2)CC1 | 34 | 86* | 43* | 70* | 17 | -8
CCN(CC)c1nc(Oc2ccc(C(=O)OC)cc2)nc(N2CCOCC2)n1 | 10 | 50 | 52* | 9 | 0 | -22
COc1ccc(C(=O)Nn2c(C)nc3ccccc3c2=O)cc1 | -1 | 14 | -11 | 4 | -7 | 2
O=C(Nc1ccccc1)NN(C(=O)CCl)c1ccccc1 | 23 | 7 | 47* | 87* | 12 | -2
C=CCN(C(=O)CSc1nnnn1C)c1nc(-c2ccccc2)cs1 | -11 | -47 | -9 | -65 | -74 | -34
COc1ccc(C(=O)NCCc2c[nH]c3ccc(OC)cc23)cc1 | -11 | -22 | -7 | -2 | 9 | 14
COc1cc(NS(=O)(=O)c2cc3[nH]c(=O)c(=O)[nH]c3cc2C)cc(OC)c1OC | -5 | -16 | -5 | x | 4 | 2
CN(C[C@H](Cc1ccccc1)N(C[C@H](c1ccccc1)N(CCc1ccccc1)N=O)N=O)N=O | 6 | 87* | 1 | 1 | 4 | 12
CN1C(=S)SC(N2OC3C(=O)N(c4ccccc4)C(=O)C3C2c2ccccc2)C1(C)C (configuration not stated) | x | x | x | x | 7 | 21
Cc1ccc(C(C[N+](=O)[O-])Sc2ccc(N)cc2)cc1 (configuration not stated) | 14 | x | 4 | 68* | 0 | 17
O=C(CN1C(=O)C2CC=CCC2C1=O)NCC(=O)Nc1ccc(F)c(F)c1F (configuration not stated) | 22 | 18 | -3 | 3 | 1 | -1
CCOC(=O)/C(=C/c1ccc(OC(F)F)cc1)C1=Nn2c(nnc2-c2ccc(Cl)cc2)SC1 | 10 | 95* | 16 | 95* | x | x
Cc1cccc(NC(=O)c2cnc3ccccn3c2=O)c1 | -43 | 12 | 51* | 14 | -86 | -140
SMILES | Gli-Sufu antag | Shn3 3UTR inh | LMP1 NFkB inh | TRPM1 prom inh | Jurkat NFkB inh | 697 NFkB inh
COCCN1Cc2cccc(C(=O)N3CCN(c4cc(C)ccc4C)CC3)c2C1=O | -2 | 18 | 78* | 6 | -3 | -15
Nc1cc2nsnc2cc1Br | 6 | 72 | 2 | 70* | -1 | 10
CCOc1ccc(/C=N/Nc2cc(N3CCOCC3)ncn2)c(O)c1 | x | 93* | 56* | x | x | x
COCCCN(Cc1cc(OC)c(OC)c(OC)c1)C(=S)Nc1cccc(Cl)c1 | x | 82* | 5 | x | x | x
COc1cccc(NC(=O)CSCc2cc(=O)n3ccsc3n2)c1 | -9 | 9 | 0 | 0 | 9 | -7
CN(CC(=O)Nc1ccc(OC(F)(F)F)cc1)C(=O)c1ccc(N2CCCC2=O)cc1 | 3 | 13 | 27 | 17 | 23 | -32
CCN(CC)c1ccc(C2NC(=O)c3ccccc3N2)cc1 (configuration not stated) | -67 | 22 | 43* | 58 | x | x
O=C(NCCCn1ccnc1)C(=O)NCC1OCCCN1S(=O)(=O)c1ccccc1 (configuration not stated) | -21 | 90* | -4 | -7 | -13 | 2
Oc1cc(Nc2ccccc2)cc2cccnc12 | 9 | 94* | -2 | 56 | 4 | 0
Cc1ccc(Cn2c(-c3nonc3N)nc3ccccc32)cc1 | 6 | -3 | -10 | 0 | 33 | 4
COCCNC(=O)NC12CC3(C)CC(C)(CC(C)(C3)C1)C2 | 1 | -10 | 57* | 10 | 0 | 11
CN(C)c1ccc(/C=C2\SC(=O)N(CCc3nnc(N)s3)C2=O)cc1 | -63 | 69 | 73* | 83* | -17 | -105
Nc1cc2nc3ccccc3oc-2cc1=O | 2 | 28 | -13 | 88* | 3 | -2
CCNC(=S)NNC(=O)c1ccccn1 | -11 | 5 | 1 | 12 | 8 | -5
Cc1onc(-c2ccccc2)c1C(=O)NC(=S)NNC(=O)c1ccc(O)cc1O | 14 | 77 | 43* | 47 | 12 | -12
CCOCCCNC(=S)Nc1ccc2nc3n(c(=O)c2c1)CCCCC3 | 2 | 14 | 2 | -1 | 3 | 14
CCOC(CNC(=O)c1ccc(N2CCc3ccccc32)c([N+](=O)[O-])c1)OCC | 28 | 67 | 17 | 2 | 9 | -11
Cc1ccc(N2CCCCn3c2nc2c3c(=O)n(CC(=O)O)c(=O)n2C)cc1 | -11 | 6 | 56* | 11 | -13 | -1
O=C(Nc1ccc(NC(=O)c2ccc([N+](=O)[O-])o2)cc1Cl)c1ccco1 | 1 | 15 | -15 | 28 | 14 | 5
O=C(NCc1ccccc1F)C1CC(=O)N(c2ccc3c(c2)OCCO3)C1 (configuration not stated) | -4 | 2 | 0 | -2 | 12 | 5
Cc1cc(N=Cc2c(O)ccc3cc(Br)ccc23)no1 | 8 | -4 | 56* | 13 | x | x
Cc1cc(C(=O)CSc2nnc(-c3cccs3)o2)c(C)n1-c1ccccc1 | 9 | 15 | 58* | 39 | 16 | -6
Cc1cccc(Oc2ccc(NC(=O)c3ccccc3C(=O)O)cc2)c1C | -5 | -15 | -5 | -5 | 16 | 10
